Screens from PubChem BioAssay.
mIDH1 inhibitor: blocks human mutant IDH1 R132H enzyme | O75874 | IDH1-R132H enzyme, NADPH consumption, diaphorase/resazurin fluorescence | Potency, µM (doses to about 76.6 µM), inactives show at the highest dose activity change, negative = inhibition, hits mostly inhibitors | 0.093% of 390,000 active; note: potency is the fitted concentration of half-maximal effect; % is set by controls: 0 for no effect and ±100 for the full control effect; nearly all actives have a fitted effect of over 65% in size
Target sequence (O75874 whole entry R132H, stated change not applied): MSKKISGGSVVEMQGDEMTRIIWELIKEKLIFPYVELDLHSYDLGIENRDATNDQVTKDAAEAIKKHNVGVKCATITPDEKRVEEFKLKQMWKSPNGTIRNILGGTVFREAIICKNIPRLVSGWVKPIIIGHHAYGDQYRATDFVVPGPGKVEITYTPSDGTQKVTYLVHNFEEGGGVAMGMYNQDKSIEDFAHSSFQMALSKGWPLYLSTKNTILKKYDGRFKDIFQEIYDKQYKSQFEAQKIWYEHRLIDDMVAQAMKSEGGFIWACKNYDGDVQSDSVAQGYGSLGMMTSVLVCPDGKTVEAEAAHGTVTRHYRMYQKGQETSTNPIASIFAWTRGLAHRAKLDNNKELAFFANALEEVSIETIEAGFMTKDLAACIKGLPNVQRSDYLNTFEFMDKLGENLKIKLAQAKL
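IDH1-R132H (0.5 ug/mL) preincubated 30 min with compound, then NADPH (0.016 mM) and alpha-KG (2 mM) added; 80 min at RT, pH 7.5. Remaining NADPH coupled via diaphorase/resazurin to fluorescence (540/590 nm); concentration-response curves normalized to no-enzyme control.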
LDHA inh: inhibitors of human lactate dehydrogenase A; activity change, % (values are at about 110 or 230 µM); purified LDHA, NADH/diaphorase-resazurin fluorescence; active compounds read low; 0.15% of 480,000 active; in the data active = activity change below about -30%; inconclusive = mostly about -25% to -30%;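 note: plate controls were DMSO wells for no effect and wells without enzyme for full effect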
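Human LDH5 (2 nM) was incubated with 0.06 mM NADH and 0.2 mM pyruvate for 5 min at room temperature in Tris pH 7.4. Remaining NADH was coupled through diaphorase/resazurin, and resorufin fluorescence was read at 0 and 20 min.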
ATXN2 expr inh: inhibitors of ATXN2 expression | HEK-293 ATXN2-luciferase reporter, luminescence, 24 h | Potency, µM (top dose mostly 57 µM), without a hit: top-dose activity change, negative = inhibition, usual class: inhibitors | 0.72% of 360,000 active | AID 1745845; note: potency is the fitted concentration of half-maximal effect; % is set by controls: 0 for no effect and ±100 for the full control effect; nearly all actives have a fitted effect of over 55% in size
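ATXN2-luciferase reporter cells (luciferase flanked by upstream and downstream ATXN2 gene portions) were treated 24 h at 37 °C with compounds at up to 57 uM. SteadyGlo luminescence gave expression; GF-AFC fluorescence gave viability.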
TGFb inhibitor: blocks TGF-b signaling; HepG2 CAGA-GFP TGF-b/SMAD3 reporter, GFP fluorescence, 18 h; TGF-beta stimulated, 500 pg/mL final; Potency, µM (titrated, usually from 46.1 µM), without a hit: top-dose activity, negative = inhibition, actives largely listed as inhibitors; AID 588855; 1.2% of 410,000 active; note: potency is the fitted concentration of half-maximal effect; % is set by controls: 0 for no effect and ±100 for the full control effect; nearly all actives have a fitted effect of over 65% in size
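Inhibition was scored as loss of TGF-beta-induced (500 pg/mL final, 18 hours, 37 degrees C) GFP in HEPG2 cells carrying a CAGA-GFP reporter, in DMEM with 1% FBS. Well GFP was summed per cell; Activity was normalised to unstimulated and stimulated DMSO wells, then concentration-response fitting.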
HepG2 viability: counter-screen for TGF-b inhibitors: cytotoxicity in HepG2 cells; Potency, µM (doses to about 46.1 µM), for the others: top-dose activity change, negative = cytotoxicity, actives largely listed as cytotoxic; HepG2 CAGA-GFP viability, ATP luminescence, 18 h; 0.76% of 410,000 active; note: potency is the fitted concentration of half-maximal effect
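HepG2 CAGA-GFP cells (1000/well, DMEM with 1% FBS) received compound, then TGF-beta at 500 pg/mL final, and were incubated 18 hours at 37 degrees C. Viability was read by CellTiter-Glo luminescence. Media-only wells were set as complete cell-killing and DMSO as no toxicity.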
S2 tox: cell viability loss in ATXN counter-screen; S2 cells (HEK-293 line with an ATXN2-luciferase reporter) viability, CellTiter-Fluor protease fluorescence, 24 h; AID 651635; 0.49% of 400,000 active; Potency, µM (highest dose often 56.7 µM), most hits filed as cytotoxic; note: potency is the fitted concentration of half-maximal effect; nearly all actives have a fitted effect of over 40% in size
Active calls of the source: *; i = inactive; ? = inconclusive; . = no result shown. Only some compounds are listed: those with a hit (about 2.2% of all), similar ones and a draw of the others. Unless noted, calls come from the whole dose curve; as a rule, active = well fitted curve in the direction sought with a large enough effect; inconclusive = small, poorly fitted or top-dose-only effect, or another doubt; inactive = no such curve, though single readings can be large; an effect the other way counts as inactive or inconclusive.

SMILES | mIDH1 inhibitor | LDHA inh | ATXN2 expr inh | TGFb inhibitor | HepG2 viability | S2 tox
C=C[C@@H]1c2ccccc2N(S(=O)(=O)c2ccc(C)cc2)[C@H](c2ccc(OC(C)=O)cc2)C1(C#N)C#N | 15% | -6 | ? | ? | -45% | ?
COc1ccc(C(=O)NC(c2ccccc2Cl)c2cc(Cl)c3cccnc3c2O)cc1 (centres undefined) | -8% | 4 | . | 10µM* | 11µM* | .
O=C(NCCN1CCOCC1)c1ccc(Cl)c(S(=O)(=O)N2CCCC2)c1 | 7% | -4 | -13% | -16% | -7% | i
COC(=O)[C@@H]1C[C@]2(OC(=O)c3ccccc3)C=CC(=O)C[C@@H]2N1C(=O)OCc1ccccc1 | -3% | 0 | 14µM* | ? | -68% | .
N/C(=N\S(=O)(=O)c1cccs1)c1ccccc1 | 8% | -7 | -11% | 4% | 5% | i
CC(=O)Nc1cccc(NC(=O)/C=C/c2ccc(S(=O)(=O)N3CCOCC3)cc2)c1 | 0% | -4 | -4% | -13% | -14% | i
O=C(COc1ccccc1)NCCc1csc(-c2ccc(F)cc2)n1 | -4% | -4 | -23% | 1% | -18% | i
O=C(C1CCCN(S(=O)(=O)c2cccc3nsnc23)C1)N1CCN(c2ccccc2Cl)CC1 (centres undefined) | 5% | 6 | -21% | 14µM* | -36% | i
COC(=O)COc1cc(=O)oc2ccc(NS(=O)(=O)c3ccccc3)cc12 | -1% | -5 | . | -24% | -16% | i
CCc1cc2c(=O)n(Cc3ccco3)c(SCC(=O)NCC3CCCO3)nc2s1 (centres undefined) | 0% | -10 | -21% | -10% | -19% | i
CCOC(=O)c1cc(-c2ccccc2)n(CCC(=O)Nc2ccc(Cl)c(C(F)(F)F)c2)c1C | -14% | 2 | . | 3.5µM* | 11µM* | .
O=C(CCC(=O)c1ccc(F)cc1)Nc1ccc(Cl)cc1 | 3% | -4 | -20% | -4% | -26% | i
C/C=C1\COC(C(=O)NCc2ccncc2)(C(F)(F)F)C=C1C=C1CCCCC1 (centres undefined) | 13% | -3 | -14% | 10µM* | -27% | i
CCC(C)(C)C1CCc2[nH]nc(C(=O)N/N=C(\C)c3ccco3)c2C1 (centres undefined) | 9% | -6 | -33% | 14µM* | -66% | ?
CC(=O)N(C)C1=C(N2CCOCC2)C(=O)c2ccccc2C1=O | 10% | 67 | 1.4µM* | 1.6µM* | 0.56µM* | 3.5µM*
CCn1c2ccccc2nc2cc3c(cc21)c(Cl)c(=O)c1ccccc13 | -15% | 17 | . | 18µM* | -119% | .
CCOc1ccccc1C(=O)N[C@H](C(=O)NNC(=O)c1cccs1)C(C)C | 7% | -14 | 3% | 7% | 0% | i
Cc1cc(OCc2cc(C(=O)NC(C)c3cnn(C)c3)no2)cc(C)c1Cl (centres undefined) | 8% | 4 | . | -11% | -27% | ?
COc1cc2c(cc1OC)C(C1C(=O)CCCC1=O)N(C(=O)CCl)CC2 (centres undefined) | -3% | 2 | . | -19% | 8% | i
COc1ccc(CN2CCCC(CNC(=O)c3ccc(F)cc3)C2)c(C)c1C (centres undefined) | 6% | -7 | . | -12% | 7.9µM* | i
Cc1ccc(NCC(=O)N/N=C\c2ccc([N+](=O)[O-])o2)cc1 | 4% | 1 | -25% | 11µM* | 13µM* | i
COc1cccc(NC(=O)/C=C/c2ccc(S(=O)(=O)N3CCOCC3)cc2)c1 | -8% | 1 | 22µM* | -9% | -19% | i
C=CCOc1c(Br)cc(/C=C2\SC(=Nc3ccccc3)NC2=O)cc1OC | -6% | -2 | . | ? | 16µM* | ?
O=C(NCCCN1CCCCCC1)c1ccc2c(c1)sc1nc(-c3ccccc3)cn12 | -4% | -17 | . | ? | 16µM* | .
CC(C)C[C@@H](C=O)NC(=O)[C@H](CC(C)C)NC(=O)[C@H](CC(C)C)NC(=O)OCc1ccccc1 | . | . | 1.1µM* | . | . | .
SMILES | mIDH1 inhibitor | LDHA inh | ATXN2 expr inh | TGFb inhibitor | HepG2 viability | S2 tox
COc1ccc(OCc2ccc(-c3nc(C#N)c(NCc4cccnc4)o3)o2)cc1 | -9% | 1 | -39% | -14% | -12% | i
O=C(NCCCN1CCN(c2cccc(Cl)c2)CC1)c1cnn(-c2ccc(F)cc2)c1-n1cccc1 | -2% | -1 | 35µM* | ? | 10µM* | ?
CCC(C)NC(=O)c1ccc(C2SCC(=O)N2Cc2ccccc2)cc1 (centres undefined) | 0% | -11 | -20% | -1% | 1% | i
Cc1ccc(CNC(=O)Cn2c(=O)n(Cc3ccc(F)cc3)c(=O)c3sc4ccccc4c32)cc1 | -5% | -2 | 12% | 3% | 6% | i
CN1CCCN(Cc2ccccc2C(F)(F)F)CC1 | 8% | -34* | -10% | -1% | -3% | i
O=C(CCS(=O)(=O)c1ccccc1)Nc1nc2cc3c(cc2s1)OCCO3 | 7% | 0 | 25% | 13µM* | -87% | i
CCCn1ncc(CN2CCC(C(=O)Nc3cccc(-c4cccc(F)c4)c3)CC2)c1C | 23% | -2 | ? | ? | 18µM* | i
COc1ccc(CNC(=O)CN(Cc2ccccc2)S(=O)(=O)c2ccc(Cl)cc2)cc1 | 5% | -4 | -10% | ? | 0% | i
CC1=CC(C)(C)N2C(=O)C3(C(C#N)=C(N)OC4=C3C(=O)CCC4)c3c(C)c(C)cc1c32 (centres undefined) | -3% | -18 | -12% | 18% | -33% | i
CCSc1ncc(Cl)c(C(=O)Nc2ccccc2)n1 | 2% | -5 | 16% | 18% | 4% | i
CC(C)c1c(O)nc(SCc2ccc(F)cc2)[nH]c1=O | 12% | -9 | 8% | -24% | 8% | i
CCOc1cccc(-c2cnc3cccnn23)c1 | . | -2 | 81% | -14% | -12% | i
CCCCC(=O)Nc1ccc(C(=O)NNC(=O)CCc2ccccc2)cc1 | 4% | -14 | 4% | -6% | 5% | i
C/C(=N/Nc1ccc([N+](=O)[O-])cc1)c1ccc(C)cc1C | 4% | -1 | -13% | 3.5µM* | -37% | ?
Fc1ccc(Nc2nc(N3CCOCC3)c3ccccc3n2)cc1 | 2% | -1 | -19% | ? | -38% | i
NC(=O)CCCn1c(C(=O)c2cc(Cl)c(N)c(Cl)c2)c2ccc([N+](=O)[O-])cc2[n+]1[O-] | -10% | 2 | ? | 7.9µM* | -54% | 28µM*
CCOC(=O)c1ccc(NS(=O)(=O)c2ccc3[nH]c4c(c3c2)CCCCC4)cc1 | -11% | 5 | ? | ? | 25µM* | ?
CC(C)C[C@@H](CN1CCC[C@H]1CN1C(=O)C(=O)NC[C@@H]1Cc1ccccc1)N1C[C@H](Cc2ccc(O)cc2)N(CC2CCCCCC2)C(=O)C1=O | . | 3 | ? | . | . | ?
Cc1ccc(OCC(=O)N2CCN(c3nnc(-c4ccc(C)cc4)c4ccccc34)CC2)cc1 | 3% | 4 | 28µM* | ? | -28% | ?
